# Measured values reported in PubChem BioAssay (EPA / NIEHS).
# Results filed as inconclusive are left out. Some structures have more than one record in an assay (separate samples or runs), and their calls can disagree. Active and inactive are the calls of the source. Rule for the calls, unless noted: active = hit-call score of the fitted dose curve at least 0.9, where 1 is the maximum; inactive = score below 0.9.
# Legend:
# [1] = target: Estrogen-related receptor gamma (Homo sapiens) (UniProt P62508); assay: ATG_ERRg_TRANS: Attagene TRANS-FACTORIAL HepG2 Assay for human Estrogen-Related Receptor gamma (ERRg) (AID 2282977; active = hit-call score of the fitted dose curve at least 0.9, where 1 is the maximum;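 note: hits increase reporter signal over DMSO so potencies reflect activators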); conditions: HepG2 Attagene TRANS reporter, ERRg transactivation
# Summary of the method: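 HepG2 cells transiently transfected with multiplexed GAL4-UAS reporter units and chimeric NR-Gal4 constructs were exposed to test chemicals for 24 h. Reporter mRNA was measured by RT-PCR, 6-FAM primer extension, HpaI digestion and capillary electrophoresis; gain-of-signal versus DMSO.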
# [2] = target: Bile acid receptor (Homo sapiens) (UniProt Q96RI1); assay: ATG_FXR_TRANS: Attagene TRANS-FACTORIAL HepG2 Assay for Farnesoid X Receptor (FXR) (AID 2282979; active = hit-call score of the fitted dose curve at least 0.9, where 1 is the maximum;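 note: hits raise reporter mRNA above DMSO so AC50 marks FXR activation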); conditions: HepG2 Attagene TRANS FXR-GAL4 reporter transcription
# Summary of the method: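 Reporter transcripts from transfected HepG2 cells were measured 24 h after dosing, using RT-PCR with capillary electrophoresis of 6-FAM-labelled fragments. The read-out reflects activity of exogenous FXR-Gal4 chimera on GAL4-UAS units, with induction relative to DMSO.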
# [3] = target: Oxysterols receptor LXR-beta (Homo sapiens) (UniProt P55055); assay: ATG_LXRb_TRANS: Attagene TRANS-FACTORIAL HepG2 Assay for human Liver X Receptor beta (LXRb) (AID 2282981; active = hit-call score of the fitted dose curve at least 0.9, where 1 is the maximum); conditions: HepG2 Attagene TRANS GAL4-LXRb reporter, mRNA
# Summary of the method: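 HepG2 cells transiently transfected with multiple reporter transcription units carrying chimeric NR-Gal4 proteins acting on GAL4-UAS reporters; compound exposure 24 h. Reporter mRNA quantified by RT-PCR, 6-FAM labelling, HpaI digestion and capillary electrophoresis; gain of signal versus DMSO.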
# [4] = target: Hepatocyte nuclear factor 4-alpha (Homo sapiens) (UniProt P41235); assay: ATG_HNF4a_TRANS: Attagene TRANS-FACTORIAL HepG2 Assay for human Hepatocyte Nuclear Factor 4 alpha (HNF4a) (AID 2282982; active = hit-call score of the fitted dose curve at least 0.9, where 1 is the maximum); conditions: HepG2 HNF4a transactivation reporter, mRNA readout
# Summary of the method: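 HepG2 cells transiently transfected with multiplexed GAL4-UAS reporter units responsive to chimeric NR-GAL4 proteins; compound exposure 24 h. Reporter mRNA quantified by RT-PCR, 6-FAM labelling, HpaI digestion and capillary electrophoresis; gain of signal versus DMSO baseline.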
# [5] = target: Transcriptional activator Myb (Homo sapiens) (UniProt P10242); assay: ATG_Myb_CIS: Attagene CIS-FACTORIAL HepG2 Assay for human Myeloblastosis (Myb) Proto-Oncogene Transcription Factor (AID 2282986); conditions: HepG2 Attagene CIS-FACTORIAL Myb reporter transcription; actives raise or lower the signal
# Summary of the method: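 Multiplexed cis-reporter system in HepG2: transient transfection, 24 h treatment, mRNA readout by RT-PCR and capillary electrophoresis. Both increases and decreases are scored versus DMSO negative control.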
# [6] = target: Nuclear respiratory factor 1 (Homo sapiens) (UniProt Q16656); assay: ATG_NRF1_CIS: Attagene CIS-FACTORIAL HepG2 Assay for human Nuclear Respiratory Factor 1 (NRF1) Orphan Gene (AID 2282987); conditions: HepG2 NRF1 cis-element reporter, Attagene multiplex; actives raise or lower the signal
# Summary of the method: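 Endogenous factor activity was captured via cis-element-driven reporter transcripts in HepG2 cells. Following 24 h chemical treatment, transcripts were quantified by RT-PCR and capillary electrophoresis.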
# [7] = ATG_NFI_CIS: Attagene CIS-FACTORIAL HepG2 Assay for human Nuclear Factor I (NFI) (AID 2282989); conditions: HepG2 cis-regulatory reporter, NFI response element transcription; actives raise or lower the signal
# Summary of the method: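 Reporter transcription driven by endogenous transcription factors in HepG2 cells; 24 h treatment. Quantitation by labelled RT-PCR fragments on capillary electrophoresis, gain- or loss-of-signal relative to DMSO.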
# [8] = target: Myc proto-oncogene protein (Homo sapiens) (UniProt P01106); assay: ATG_Myc_CIS: Attagene CIS-FACTORIAL HepG2 Assay for human Myelocytomatosis (Myc) Proto-Oncogene Transcription Factor (AID 2282990); conditions: HepG2, Attagene cis-reporter transcription factor activity; actives raise or lower the signal
# Summary of the method: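 HepG2 cells transiently transfected with multiple cis-promoter-driven reporter transcription units, so endogenous TF activity is read. After 24 h compound exposure, reporter mRNA was quantified by RT-PCR, 6-FAM labelling, HpaI digestion and capillary electrophoresis; bidirectional fit versus DMSO.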
# [9] = ATG_NF_kB_CIS: Attagene CIS-FACTORIAL HepG2 Assay for human Nuclear Factor Kappa B (NF-kB) (AID 2282991); conditions: HepG2 Attagene cis-factorial NF-kB reporter mRNA; actives raise or lower the signal
# Summary of the method: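 After 24 h compound incubation, transfected HepG2 cells yield total RNA; reporter cDNA is PCR-amplified, end-labelled with 6-FAM, HpaI-digested and analysed on a genetic analyser. Endogenous factor activity, DMSO-referenced bidirectional fit.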
# [10] = ATG_NRF2_ARE_CIS: Attagene CIS-FACTORIAL HepG2 Assay for human Nuclear Factor Erythroid 2 Related Factor 2 (NFR2) response to Antioxidant Response Elements (ARE) (AID 2282992); conditions: HepG2 Attagene ARE/NRF2 reporter, transcription factor activity; actives raise or lower the signal;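 for AC50: reporter mRNA level measured by RT-PCR and capillary electrophoresis fluorescence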
# Summary of the method: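 Transient MRTU transfection of HepG2; 24 h compound exposure; TriZol RNA, RT with oligo(dT), PCR, 6-FAM primer extension, HpaI cut, CE. Bidirectional fit vs DMSO.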
# [11] = ATG_Oct_MLP_CIS: Attagene CIS-FACTORIAL HepG2 Assay for human Octamer-Binding Transcription Factor (Oct) (AID 2282993); conditions: HepG2 Attagene cis-factorial Oct reporter, mRNA; actives raise or lower the signal
# Summary of the method: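 Transfected HepG2 cells, 24 h treatment. Reporter mRNA quantified by RT-PCR–capillary electrophoresis; bidirectional fitting against DMSO.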
# [12] = BSK_3C_TissueFactor: BioMAP Diversity Plus: 3C Assay for Tissue Factor Biomarker Activity (AID 2282997); conditions: BioMAP 3C HUVEC, tissue factor biomarker readout; actives raise or lower the signal
# Summary of the method: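 Dosing of human umbilical vein endothelial cells preceded a 24 h incubation. Tissue Factor was then read by ELISA, with increases and decreases both scored relative to DMSO controls.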
# [13] = BSK_3C_uPAR: BioMAP Diversity Plus: 3C Assay for Urokinase-type plasminogen activator receptor (uPAR) Biomarker Activity (AID 2282998); conditions: BioMAP 3C HUVEC, uPAR biomarker ELISA; actives raise or lower the signal
# Summary of the method: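 Readout: ELISA for surface uPAR. System: human umbilical vein endothelial primary cells, 24 h after chemical exposure. Analysis: bidirectional fit, DMSO baseline.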
# [14] = BSK_3C_VCAM1: BioMAP Diversity Plus: 3C Assay for Vascular cell adhesion molecule 1 (VCAM1) Biomarker Activity (AID 2282999); conditions: BioMAP 3C HUVEC, VCAM1 ELISA, cytokine-stimulated; actives raise or lower the signal
# Summary of the method: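 Human umbilical vein endothelial cells were dosed with compound for 24 h, after which cell-surface VCAM-1 was quantified by ELISA. Bidirectional curve fitting used DMSO as negative control and activity baseline.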
# [15] = target: Glucocorticoid receptor (Homo sapiens) (UniProt P04150); assay: ATG_GR_TRANS: Attagene TRANS-FACTORIAL HepG2 Assay for human Glucocorticoid Receptor (GR) (AID 2282978; active = hit-call score of the fitted dose curve at least 0.9, where 1 is the maximum;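 note: activators score as hits since higher reporter transcript over DMSO is fitted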); conditions: HepG2 Attagene TRANS GR reporter, mRNA transcription
# Summary of the method: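 HepG2 transient transfection, multiple reporter units, GAL4-UAS under NR-GAL4 chimera control. 24 h treatment. Reporter mRNA by RT-PCR/CE fluorescence, DMSO as negative control.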
# [16] = ATG_M_32_TRANS: Attagene TRANS-FACTORIAL HepG2 Assay for M32 Transcription Factor (Internal Marker) (AID 2282984; active = hit-call score of the fitted dose curve at least 0.9, where 1 is the maximum;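 note: transcript level of a background control reporter unit measured by RT-PCR and capillary electrophoresis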); conditions: HepG2 Attagene TRANS M32 internal marker reporter
# Summary of the method: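 HepG2 cells transiently transfected with multiple GAL4-UAS reporter transcription units, dosed for 24 hours; reporter mRNA quantified by RT-PCR, 6-FAM primer extension, HpaI digestion and capillary electrophoresis. Gain-of-signal fitted versus DMSO baseline; internal background-control marker.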
# [17] = target: Oxysterols receptor LXR-alpha (Homo sapiens) (UniProt Q13133); assay: ATG_LXRa_TRANS: Attagene TRANS-FACTORIAL HepG2 Assay for human Liver X Receptor alpha (LXRa) (AID 2282980; active = hit-call score of the fitted dose curve at least 0.9, where 1 is the maximum); conditions: HepG2 Attagene TRANS reporter, LXRa transactivation
# Summary of the method: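 Chemical-induced reporter mRNA measured by RT-PCR with fluorescent labelling and capillary electrophoresis after 24 h dosing of transiently transfected HepG2 cells expressing exogenous NR-Gal4 chimeras; increases scored against DMSO baseline.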
# [18] = ATG_M_06_TRANS: Attagene TRANS-FACTORIAL HepG2 Assay for M06 Transcription Factor (Internal Marker) (AID 2282983; active = hit-call score of the fitted dose curve at least 0.9, where 1 is the maximum;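 note: reporter transcript level by RT-PCR then capillary electrophoresis fluorescence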); conditions: HepG2 Attagene TRANS M06 internal marker reporter
# Summary of the method: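 Cells: HepG2, transient multi-reporter transfection. Exposure: 24 h. Detection: RT-PCR, 6-FAM labelling, HpaI digestion (2 h, 37 °C), capillary electrophoresis. Baseline: DMSO.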
# [19] = target: Cellular tumor antigen p53 (Homo sapiens) (UniProt P04637); assay: ATG_p53_CIS: Attagene CIS-FACTORIAL HepG2 Assay for human p53 Transcription Factor (AID 2282994); conditions: HepG2 p53 cis-element reporter, Attagene mRNA; actives raise or lower the signal
# Summary of the method: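 HepG2, transient MRTU transfection (cis promoter elements, endogenous TFs); 24 h dosing; RNA isolation, RT-PCR, 6-FAM primer extension, HpaI digest, CE fluorescence; bidirectional fit vs DMSO.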
# Chain of Hepatocyte nuclear factor 4-alpha (Homo sapiens) (P41235 whole entry, looked up, the tested form may be a part): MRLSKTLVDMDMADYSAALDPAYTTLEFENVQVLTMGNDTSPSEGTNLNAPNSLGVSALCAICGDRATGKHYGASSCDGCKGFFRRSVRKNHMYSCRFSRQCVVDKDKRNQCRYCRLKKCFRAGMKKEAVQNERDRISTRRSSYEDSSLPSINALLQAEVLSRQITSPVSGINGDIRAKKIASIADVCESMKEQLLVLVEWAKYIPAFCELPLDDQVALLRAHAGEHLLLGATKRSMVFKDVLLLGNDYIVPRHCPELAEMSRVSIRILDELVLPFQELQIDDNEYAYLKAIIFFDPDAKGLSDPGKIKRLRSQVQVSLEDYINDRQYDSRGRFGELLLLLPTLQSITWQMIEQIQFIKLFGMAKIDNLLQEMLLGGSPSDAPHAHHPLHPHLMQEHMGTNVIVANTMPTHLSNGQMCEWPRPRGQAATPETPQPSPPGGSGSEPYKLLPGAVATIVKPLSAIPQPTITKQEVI
# Chain of Transcriptional activator Myb (Homo sapiens) (P10242 whole entry, looked up): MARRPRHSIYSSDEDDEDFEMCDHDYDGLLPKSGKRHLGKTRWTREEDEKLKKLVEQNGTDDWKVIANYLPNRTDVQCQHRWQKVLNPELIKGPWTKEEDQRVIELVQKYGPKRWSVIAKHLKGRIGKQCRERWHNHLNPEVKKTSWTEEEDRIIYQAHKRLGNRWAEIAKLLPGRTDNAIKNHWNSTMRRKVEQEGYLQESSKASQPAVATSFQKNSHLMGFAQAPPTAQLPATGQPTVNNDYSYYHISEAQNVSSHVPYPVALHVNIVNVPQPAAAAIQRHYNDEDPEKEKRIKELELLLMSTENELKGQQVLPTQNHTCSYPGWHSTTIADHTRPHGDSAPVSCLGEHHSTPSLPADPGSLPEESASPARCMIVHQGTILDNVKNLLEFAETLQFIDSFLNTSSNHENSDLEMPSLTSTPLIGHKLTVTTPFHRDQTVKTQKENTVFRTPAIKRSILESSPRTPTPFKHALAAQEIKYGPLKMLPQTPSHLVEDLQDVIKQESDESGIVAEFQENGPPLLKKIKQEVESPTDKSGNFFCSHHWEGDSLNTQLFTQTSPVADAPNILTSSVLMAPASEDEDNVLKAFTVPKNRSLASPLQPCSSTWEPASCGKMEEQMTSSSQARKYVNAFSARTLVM
# Chain of Cellular tumor antigen p53 (Homo sapiens) (P04637 whole entry, looked up): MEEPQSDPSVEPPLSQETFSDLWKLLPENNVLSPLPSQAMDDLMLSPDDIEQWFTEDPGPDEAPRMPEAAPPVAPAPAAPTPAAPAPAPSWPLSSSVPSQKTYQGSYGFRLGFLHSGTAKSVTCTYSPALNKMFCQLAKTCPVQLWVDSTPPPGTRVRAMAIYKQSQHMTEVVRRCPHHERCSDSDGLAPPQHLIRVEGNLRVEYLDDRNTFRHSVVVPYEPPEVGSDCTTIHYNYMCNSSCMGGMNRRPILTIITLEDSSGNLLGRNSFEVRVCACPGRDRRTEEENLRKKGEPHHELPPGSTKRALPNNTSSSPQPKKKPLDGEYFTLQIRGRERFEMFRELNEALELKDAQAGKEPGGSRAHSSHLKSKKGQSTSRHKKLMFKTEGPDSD
# Chain of Myc proto-oncogene protein (Homo sapiens) (P01106 whole entry, looked up): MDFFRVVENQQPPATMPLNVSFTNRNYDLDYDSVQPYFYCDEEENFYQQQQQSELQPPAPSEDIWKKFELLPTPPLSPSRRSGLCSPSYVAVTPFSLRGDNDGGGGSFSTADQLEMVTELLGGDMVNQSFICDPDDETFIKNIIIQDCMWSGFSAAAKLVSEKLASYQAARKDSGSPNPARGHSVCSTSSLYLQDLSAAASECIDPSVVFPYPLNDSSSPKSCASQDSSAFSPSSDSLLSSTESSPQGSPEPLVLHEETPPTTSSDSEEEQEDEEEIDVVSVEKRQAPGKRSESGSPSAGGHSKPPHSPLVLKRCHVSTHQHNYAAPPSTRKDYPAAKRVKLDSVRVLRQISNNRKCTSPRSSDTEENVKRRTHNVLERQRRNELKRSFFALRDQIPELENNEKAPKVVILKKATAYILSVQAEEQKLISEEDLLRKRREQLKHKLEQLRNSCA
# Chain of Nuclear respiratory factor 1 (Homo sapiens) (Q16656 whole entry, looked up): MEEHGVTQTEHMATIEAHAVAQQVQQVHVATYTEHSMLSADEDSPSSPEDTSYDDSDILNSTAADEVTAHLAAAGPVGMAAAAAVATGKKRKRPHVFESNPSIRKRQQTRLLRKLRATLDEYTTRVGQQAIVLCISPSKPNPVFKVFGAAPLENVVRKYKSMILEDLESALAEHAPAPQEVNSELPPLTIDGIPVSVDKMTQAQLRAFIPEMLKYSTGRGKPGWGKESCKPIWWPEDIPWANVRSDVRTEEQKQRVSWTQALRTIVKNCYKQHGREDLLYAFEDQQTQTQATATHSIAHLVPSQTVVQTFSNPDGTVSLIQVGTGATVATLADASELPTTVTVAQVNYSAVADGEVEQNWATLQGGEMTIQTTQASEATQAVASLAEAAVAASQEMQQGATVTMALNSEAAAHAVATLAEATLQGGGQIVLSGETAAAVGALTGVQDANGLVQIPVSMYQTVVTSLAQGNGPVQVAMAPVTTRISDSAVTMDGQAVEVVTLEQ
# Chain of Oxysterols receptor LXR-alpha (Homo sapiens) (Q13133 whole entry, looked up, the tested form may be a part): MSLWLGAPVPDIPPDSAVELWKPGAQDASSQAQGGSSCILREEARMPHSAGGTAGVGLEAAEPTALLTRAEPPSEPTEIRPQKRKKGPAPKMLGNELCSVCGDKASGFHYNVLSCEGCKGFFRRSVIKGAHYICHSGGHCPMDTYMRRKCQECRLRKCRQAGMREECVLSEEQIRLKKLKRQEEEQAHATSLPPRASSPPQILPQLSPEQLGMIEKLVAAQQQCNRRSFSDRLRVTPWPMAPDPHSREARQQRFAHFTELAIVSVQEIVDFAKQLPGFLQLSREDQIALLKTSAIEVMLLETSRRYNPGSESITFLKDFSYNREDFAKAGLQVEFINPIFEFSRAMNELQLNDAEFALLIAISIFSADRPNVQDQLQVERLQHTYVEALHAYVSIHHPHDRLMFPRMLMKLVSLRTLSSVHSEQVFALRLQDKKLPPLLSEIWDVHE
# Chain of Bile acid receptor (Homo sapiens) (Q96RI1 whole entry, looked up, the tested form may be a part): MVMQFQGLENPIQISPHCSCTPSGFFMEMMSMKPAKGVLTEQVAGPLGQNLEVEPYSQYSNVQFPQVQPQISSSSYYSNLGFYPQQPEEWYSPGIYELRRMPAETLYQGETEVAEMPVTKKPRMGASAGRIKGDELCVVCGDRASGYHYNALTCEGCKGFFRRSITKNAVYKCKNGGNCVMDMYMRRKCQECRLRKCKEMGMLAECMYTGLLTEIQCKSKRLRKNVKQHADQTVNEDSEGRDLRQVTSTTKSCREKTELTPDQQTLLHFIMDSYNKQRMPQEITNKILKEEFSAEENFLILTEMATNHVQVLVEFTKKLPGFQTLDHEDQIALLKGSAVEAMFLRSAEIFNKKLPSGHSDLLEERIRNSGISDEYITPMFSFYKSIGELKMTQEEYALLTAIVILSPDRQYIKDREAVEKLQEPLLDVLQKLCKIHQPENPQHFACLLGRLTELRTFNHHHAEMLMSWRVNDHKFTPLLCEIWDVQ
# Chain of Estrogen-related receptor gamma (Homo sapiens) (P62508 whole entry, looked up, the tested form may be a part): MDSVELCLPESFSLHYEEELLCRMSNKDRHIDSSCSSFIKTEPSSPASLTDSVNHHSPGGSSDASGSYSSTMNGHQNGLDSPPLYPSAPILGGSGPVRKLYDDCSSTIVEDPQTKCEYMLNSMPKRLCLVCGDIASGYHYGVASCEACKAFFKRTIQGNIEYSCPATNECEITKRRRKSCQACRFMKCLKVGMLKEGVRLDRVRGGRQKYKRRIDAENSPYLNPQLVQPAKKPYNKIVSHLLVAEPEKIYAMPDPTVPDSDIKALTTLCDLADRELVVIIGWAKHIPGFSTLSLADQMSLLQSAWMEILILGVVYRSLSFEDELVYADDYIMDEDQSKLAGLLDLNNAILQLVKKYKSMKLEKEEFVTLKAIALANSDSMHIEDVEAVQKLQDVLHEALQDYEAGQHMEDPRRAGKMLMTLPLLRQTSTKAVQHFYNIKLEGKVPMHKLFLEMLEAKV
# Chain of Oxysterols receptor LXR-beta (Homo sapiens) (P55055 whole entry, looked up, the tested form may be a part): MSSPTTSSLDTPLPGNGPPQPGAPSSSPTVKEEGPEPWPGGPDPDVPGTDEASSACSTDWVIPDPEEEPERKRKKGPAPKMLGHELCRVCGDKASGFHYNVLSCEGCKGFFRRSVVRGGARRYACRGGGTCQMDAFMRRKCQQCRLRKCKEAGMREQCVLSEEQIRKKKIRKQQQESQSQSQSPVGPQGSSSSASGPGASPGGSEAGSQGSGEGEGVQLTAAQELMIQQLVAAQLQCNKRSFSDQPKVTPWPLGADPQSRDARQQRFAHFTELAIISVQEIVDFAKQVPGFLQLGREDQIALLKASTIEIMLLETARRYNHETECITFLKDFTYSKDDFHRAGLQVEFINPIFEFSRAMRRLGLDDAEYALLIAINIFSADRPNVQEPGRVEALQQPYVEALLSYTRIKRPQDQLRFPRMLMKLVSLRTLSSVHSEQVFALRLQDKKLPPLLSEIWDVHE
structure (smiles),measurement,setting,value
Cc1nccn1-c1ccc(Sc2cccc(C3(C(N)=O)CCOCC3)c2)cc1,outcome,[1],inactive
same,outcome,[2],inactive
same,outcome,[3],inactive
same,outcome,[4],inactive
same,outcome,[5],inactive
same,outcome,[6],inactive
same,AC50,[7],2.39 µM (active)
same,AC50,[8],2.85 µM (active)
same,outcome,[9],inactive
same,AC50,[10],0.858 µM (active)
same,AC50,[11],3.22 µM (active)
same,AC50,[12],8.83 µM (active)
same,outcome,[13],inactive
same,outcome,[14],inactive
C[C@@H](Oc1ccc(CNC(=O)c2cccnc2Oc2ccc3c(c2)OCO3)c(F)c1)C(=O)O,outcome,[1],inactive
same,outcome,[15],inactive
same,outcome,[2],inactive
same,outcome,[3],inactive
same,outcome,[16],inactive
same,outcome,[5],inactive
same,outcome,[6],inactive
same,outcome,[7],inactive
same,outcome,[8],inactive
same,outcome,[9],inactive
same,outcome,[10],inactive
same,outcome,[11],inactive
same,outcome,[12],inactive
same,outcome,[13],inactive
same,outcome,[14],inactive
Cc1nc(-c2ccccn2)ncc1C(=O)Nn1cc(C)c2cc(F)ccc21,outcome,[1],inactive
same,outcome,[5],inactive
same,outcome,[6],inactive
same,outcome,[7],inactive
same,outcome,[8],inactive
same,outcome,[9],inactive
same,outcome,[10],inactive
same,outcome,[11],inactive
same,outcome,[12],inactive
same,AC50,[13],20 µM (active)
same,outcome,[14],inactive
O=c1[nH]cnc2c1ncn2[C@H]1CC[C@@H](CO)O1,outcome,[1],inactive
same,outcome,[15],inactive
same,outcome,[3],inactive
same,outcome,[5],inactive
same,outcome,[6],inactive
same,outcome,[7],inactive
same,outcome,[8],inactive
same,outcome,[10],inactive
same,outcome,[11],inactive
same,outcome,[12],inactive
same,outcome,[13],inactive
same,outcome,[14],inactive
OCc1c[nH]c2ccccc12,outcome,[1],inactive
same,outcome,[2],inactive
same,outcome,[17],inactive
same,outcome,[3],inactive
same,outcome,[4],inactive
same,outcome,[18],inactive
same,outcome,[16],inactive
same,outcome,[5],inactive
same,outcome,[7],inactive
same,outcome,[8],inactive
same,AC50,[9],25.5 µM (active)
same,outcome,[9],inactive
same,AC50,[10],26.6 µM (active) [middle of 5 runs]
same,outcome,[11],inactive
same,AC50,[19],26.8 µM (active)
same,outcome,[19],inactive
same,AC50,[12],0.133 µM (active)
same,AC50,[13],20 µM (active)
same,outcome,[14],inactive
O=C(NO)C1(NS(=O)(=O)c2ccc(Oc3ccc(F)cc3)cc2)CCOCC1,outcome,[1],inactive
same,outcome,[17],inactive
same,outcome,[3],inactive
same,outcome,[4],inactive
same,outcome,[16],inactive
same,outcome,[5],inactive
same,outcome,[7],inactive
same,outcome,[8],inactive
same,outcome,[9],inactive
same,AC50,[10],33 µM (active)
same,outcome,[11],inactive
same,outcome,[12],inactive
same,outcome,[13],inactive
same,outcome,[14],inactive
CC(C)c1nnc2ccc(-c3ocnc3-c3cc(F)ccc3F)cn12,outcome,[1],inactive
same,outcome,[15],inactive
same,outcome,[2],inactive
same,outcome,[3],inactive
same,outcome,[18],inactive
same,outcome,[5],inactive
same,outcome,[8],inactive
same,AC50,[11],130 µM (active)
same,outcome,[19],inactive
same,AC50,[12],0.743 µM (active)
same,outcome,[13],inactive
same,outcome,[14],inactive
FC(F)(F)C(F)(F)C(F)(F)C(F)(F)C(F)(F)C(F)(F)I,outcome,[1],inactive
same,outcome,[15],inactive
same,outcome,[2],inactive
same,outcome,[17],inactive
same,outcome,[3],inactive
same,outcome,[16],inactive
same,outcome,[5],inactive
same,outcome,[7],inactive
same,outcome,[8],inactive
same,outcome,[9],inactive
same,AC50,[10],107 µM (active)
same,outcome,[10],inactive
same,outcome,[11],inactive
same,outcome,[19],inactive
same,outcome,[12],inactive
same,outcome,[13],inactive
same,outcome,[14],inactive
